Consider 21 sequences from the OligoGym collection.
Note: reference of the scale not given here.

The first assay deals with TMEM130. Description: pooled miR-30 sensor sort-seq; sequence = guide strand. As to conditions: shRNA.
Turning to ATAGTTATAATAGACCACGGAG, the sensor-assay potency score (higher = more potent) was -0.516. As to TATTGTCTCAGCCACAGCCCAG, the sensor-assay potency score (higher = more potent) was -1.4. TTTATTTAGCAACAATGGCAGT had a sensor-assay potency score (higher = more potent) of -0.968. On to TAGAGAAACAAGGCGGTCTTGA, for which the sensor-assay potency score (higher = more potent) stood at 0.529. In turn, TTGCTGAGTGGCATTCCGCAGG had a sensor-assay potency score (higher = more potent) of -0.984.

In turn, TAGTTATGGATTTTTAACCCTT came in with a sensor-assay potency score (higher = more potent) of -0.844. Consider TTCTGCTTCACAGCCCTCGTGG, for which the sensor-assay potency score (higher = more potent) is -0.803. For the sequence TTGGAAGGTCTGAATTAGGGTG, the sensor-assay potency score (higher = more potent) stood at 0.0908.

For the sequence TTGTCCTTGGCCACCAGGCTGG, the sensor-assay potency score (higher = more potent) is -1.04.

In another assay the target is TMEM140. The description is as above. Particulars: shRNA.
Turning to TATGATGCTCATGAACAGCAGC, the sensor-assay potency score (higher = more potent) is -0.769. In turn, ATGAACAGCAGCTGGTCGCGCC came in with a sensor-assay potency score (higher = more potent) of -1.18. As for TGACACTGTAGGGTGCTGGTGT, the sensor-assay potency score (higher = more potent) is 0.184. The sequence AAGAGCGTAAAACATCAGGCAG registered a sensor-assay potency score (higher = more potent) of -0.966.

TATAGAAGCCGATTCTCAGGTT returned a sensor-assay potency score (higher = more potent) of 0.501.

The sequence TGCTCATGAACAGCAGCTGGTC gave a sensor-assay potency score (higher = more potent) of -1.48. The same measure, in the same setting: the value for TCTCTCATCACTGTTGCACTGG was 0.0267. ATGCTCATGAACAGCAGCTGGT had a sensor-assay potency score (higher = more potent) of -1.09. For the sequence TGTACTAAGAAGTCACAGGTGC, the sensor-assay potency score (higher = more potent) is 0.194. Same read-out and setting: the value for TAGAAGCCGATTCTCAGGTTGG was -0.232; that for ATCACGAGGACTATGATGCTCA was -0.61. Same read-out and setting: the result for TTATAGAAGCCGATTCTCAGGT reads 0.174.
